Source: PubChem BioAssay
Compounds with a hit are over-represented: about 3.4% of the library has one in this group of screens.
FBW7 activator: human FBW7 E3 ligase activation, primary screen | AlphaScreen FBW7–phospho-cyclin E peptide binding, activator screen | normalized activity (activation), % at 26.1 µM | Q969H0 | hit rate 0.13% among 650,000; in the data active = normalized activity above about 1.9%;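 also: purified mutant Fbw7 with reduced substrate affinity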
TEAD-YAP inh: TEAD-YAP interaction inhibition; HEK-TIYL cells, TEAD-Gal4/YAP UAS-luciferase luminescence; inhibition, % at 9.12 µM; hit rate 1.4% among 640,000; AID 1259422; in the data active = inhibition above about 32%;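 also: 0% = median of test compound wells and 100% = reference inhibitor wells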
MITF primary: human MITF inhibition, primary screen; hit rate 0.91% among 650,000; AlphaScreen MITF homodimerization, bead proximity signal; inhibition, % at 2.6 µM; O75030; AID 1259374; in the data active = inhibition above about 50%;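 also: 0% = vehicle wells with protein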
Target sequence (O75030 whole entry, looked up): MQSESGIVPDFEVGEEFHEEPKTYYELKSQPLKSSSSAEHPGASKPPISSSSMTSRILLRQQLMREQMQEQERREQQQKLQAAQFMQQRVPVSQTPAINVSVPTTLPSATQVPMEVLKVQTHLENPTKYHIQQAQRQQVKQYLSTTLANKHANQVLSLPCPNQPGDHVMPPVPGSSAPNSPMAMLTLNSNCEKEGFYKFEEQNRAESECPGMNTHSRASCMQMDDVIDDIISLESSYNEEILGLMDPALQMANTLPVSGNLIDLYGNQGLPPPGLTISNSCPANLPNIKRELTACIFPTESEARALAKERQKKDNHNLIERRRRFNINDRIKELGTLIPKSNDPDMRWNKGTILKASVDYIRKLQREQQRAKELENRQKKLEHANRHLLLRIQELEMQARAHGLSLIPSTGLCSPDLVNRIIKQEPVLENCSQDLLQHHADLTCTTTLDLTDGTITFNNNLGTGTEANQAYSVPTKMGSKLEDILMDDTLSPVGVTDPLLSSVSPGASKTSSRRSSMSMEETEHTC
GPR151 ag: activates the human receptor GPR151. Q8TDV0. PathHunter beta-arrestin GPR151 cells, luminescence. activation, % at 11.2 µM. hit rate 1% among 650,000. AID 1508602; in the data active = activation above about 4.9%;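 also: 0% = median of compound wells and 100% = cells with positive control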
* = called active by the depositor; . = not tested or not shown.

SMILES | FBW7 activator | TEAD-YAP inh | MITF primary | GPR151 ag
Nc1ccc(C(=O)Nc2ccc3nc(NC(=O)C4CCCCC4)sc3c2)cc1 | 0 | 40* | 12 | 2
Cc1nc(SCc2ccc(Br)cc2)n[nH]1 | 0 | 33* | 15 | 0
CCN(CC)C(=O)CN1CCC(O)(c2ccccn2)CC1 | 0 | 15 | 9 | -2
Cc1nc2c(c(=O)[nH]1)CCN(CC1=Cc3ccccc3OC1)C2 | 0 | -2 | -10 | 1
Cc1ccc2c(=O)cc(-c3cc(C(=O)O)cc4c3OCOC4)oc2c1 | 0 | 10 | 14 | 0
COc1cc(CNCc2ccccc2F)cc(OC)c1 | 0 | 10 | 28 | 0
Cc1ccc2nc(NC(=O)COc3ccc(Cl)cc3Cl)sc2c1 | 0 | 3 | 14 | -1
CC1(Cc2ccc(F)cc2)C(=O)Nc2ccc(-c3cccnc3)cc21 (centres undefined) | 0 | 38* | 6 | 0
Nc1ncnc(N/N=C/c2ccc(C3=CCCC3)s2)c1[N+](=O)[O-] | -1 | 60* | 22 | -8
CN(Cc1ccccc1)C(=O)CSc1nc2ccc(N3CCOCC3)cc2c(=O)n1Cc1ccccc1 | 0 | 3 | -2 | -1
CCC(C)(C)c1ccc(OCCCCNC(=O)c2cccc3ccccc23)c(C(C)(C)CC)c1 | 0 | -13 | -5 | 1
CCOC(=O)c1c(-c2ccccc2)csc1NC(=O)c1ccc(Cl)cc1 | 0 | 4 | -8 | -1
CCN(CC)C(=O)c1sc2ncnc(N3CCN(c4ccccc4)CC3)c2c1C | 2.0* | 8 | 27 | 0
COc1ccccc1-c1cc(C(=O)N/N=C/c2cccc(OC)c2O)[nH]n1 | 0 | 40* | 33 | 0
CCN1/C(=C/c2cccc[n+]2C)Sc2ccc(C)cc21 | -1 | 52* | 4 | 1
Cc1cc(C)c2oc(-c3ccc(N)cc3O)nc2c1 | 0 | 37* | 3 | -1
N#Cc1c(NC(=O)c2cccc3ccccc23)sc2c1CCCC2 | 0 | 43* | -5 | 0
CC1=NN(c2nc(-c3ccccc3)cs2)C(=O)C1C(c1ccccc1)C(C#N)C(N)=O (centres undefined) | 1 | 76* | 24 | -1
COc1ccc(Cn2c(SCC(=O)Nc3cccc(C(F)(F)F)c3)nc3ccsc3c2=O)cc1 | 0 | -5 | 9 | 0
COc1ccc(CCNc2ncnc3scc(-c4ccccc4)c23)cc1OC | 0 | 50* | -9 | 3
S=C1NC(c2ccccc2)=CC(c2ccc(Br)cc2)N1 (centres undefined) | 0 | -1 | 2 | -1
CS(=O)(=O)N(CC(=O)N1CCN(c2ccc(F)cc2)CC1)Cc1ccc(Cl)cc1 | 0 | 4 | -6 | 2
Cc1nc2cc(C(=O)NCc3ccco3)ccc2n1-c1ccc(F)cc1F | 0 | 2 | -6 | -1
COc1cccc(C(=O)N2CCC3(CC2)CC3C(=O)Nc2ccccc2)c1OC (centres undefined) | 0 | 9 | 2 | 0
O=Cc1cccc(-c2ccc(N3CCOCC3)nc2)c1 | 0 | 47* | 7 | -3
SMILES | FBW7 activator | TEAD-YAP inh | MITF primary | GPR151 ag
Cc1cc(OCC(N)=O)c2c(C)c(C)c(=O)oc2c1 | 1 | 19 | 15 | 2
CCOc1ccc(-c2cn3ccsc3n2)cc1 | 0 | 43* | 12 | -2
CCOc1ccc2nc(NC3=NC(C)(C)CC(C)=N3)nc(C)c2c1 | 0 | 28 | -1 | -1
COc1cccc(-c2noc(C3CCCN(C(=O)c4c(OC)cccc4OC)C3)n2)c1 (centres undefined) | 0 | 63* | 10 | -1
COc1cccc(C(=O)/C=C/Nc2ccc([N+](=O)[O-])cc2OC)c1 | 0 | 35* | 1 | 0
COc1cc(/C=N/Nc2ncnc(N)c2[N+](=O)[O-])ccc1O | -1 | 34* | 10 | -10
CN(Cc1ccco1)C(=O)C(=O)Nc1ccc2nc3n(c(=O)c2c1)CCCCC3 | 0 | -7 | -3 | -1
Cc1occc1C(=O)N/N=C/C1CCCCC1 | 0 | -46 | -10 | -6
CCCN(C(=O)c1ccccc1)c1c(C)n(C)n(-c2ccccc2)c1=O | 0 | -15 | -19 | -1
Cc1cccc(CN2CCN(CC(=O)NC3CCCCC3C)C2=O)c1 (centres undefined) | 0 | 3 | -13 | 0
CCCOCc1cc(CN2CCN(C)CC2)c(O)c2ncccc12 | -1 | 7 | 94* | -2
O=C(O)C1Nc2ccccc2C2C=CCC12 (centres undefined) | -2 | -6 | 75* | 0
O=[N+]([O-])c1cc(/C=N/Nc2ccccn2)c(O)c([N+](=O)[O-])c1 | 0 | -3 | 14 | 0
COc1ccc(-c2[nH]nc3c2C(c2cccc(Cl)c2Cl)C(C#N)=C(N)O3)cc1OC (centres undefined) | 0 | 5 | 2 | 0
CC(c1ccccc1)N1CC(O)=C(c2nc3ccccc3[nH]2)C1=N (centres undefined) | 0 | 55* | -1 | 1
FC(F)(F)c1cccc(Nc2nc3nonc3nc2Nc2ccc(Cl)cc2)c1 | 0 | 82* | 0 | 2
CCOCc1cc(CN2CCOCC2)c(O)c2ncccc12 | -1 | -3 | 86* | -1
N#CCCN(C(=O)CCl)c1ccc(F)cc1 | 0 | 82* | 3 | 0
COc1ccc(/C=C/c2ccc3cccc(OC(C)=O)c3n2)cc1OC(C)=O | 0 | 75* | 17 | -4
FC(F)(F)c1cccc(CNc2ccnc(Nc3ccc(-n4ccnc4)cc3)n2)c1 | 0 | 36* | 7 | 3
O=C(NCC1CCCN(Cc2cccn2-c2ccccn2)C1)c1n[nH]c2ccccc12 (centres undefined) | 0 | 70* | 17 | 1
COc1ccc(S(=O)(=O)Nc2cc(OC)c(Cl)cc2OC)cc1 | 1 | 64* | 14 | 1
CC(=O)Nc1ccc(NC(=O)c2ccc3nc(NCc4cccnc4)sc3c2)cc1 | 0 | -1 | -1 | 0
CCN(CC)c1ccc2c(c1)OC(N)=C(C#N)C2c1cccs1 (centres undefined) | 0 | 53* | -3 | -1
Cc1ccc(-n2ncc3c(NC(C)(C)C)ncnc32)cc1 | 0 | 49* | -3 | 2
SMILES | FBW7 activator | TEAD-YAP inh | MITF primary | GPR151 ag
c1ccc2c(NCCCCCCCNc3c4c(nc5ccccc35)CCCC4)c3c(nc2c1)CCCC3 | . | . | -7 | -1
Brc1ccc2ncnc(NCCc3ccccc3)c2c1 | 0 | 64* | 9 | 0
O=C(Cc1cccc2ccccc12)Nc1nnc(-c2ccc3c(c2)OCCO3)o1 | 0 | 1 | 6 | 0
CSc1ccc(CN2CCN(S(=O)(=O)c3ccc4ccccc4c3)CC2)cc1 | 0 | 1 | 1 | 1
COc1ccc(-c2noc(CN(C)C3CCOC3)n2)cc1 (centres undefined) | 0 | -31 | -1 | -1
NC(=O)c1ccc(-c2nc(N)c3ncn(-c4ccsc4)c3n2)cc1 | 0 | 58* | 19 | 3
COc1ccc(C(C)(C)C)cc1NC(=O)COC(=O)c1ccc([N+](=O)[O-])s1 | 0 | -2 | 24 | -1
CCOc1ccccc1Nc1c(-c2ccccc2)c(=O)c1=O | 0 | -8 | -1 | -1
